# Test results reported in article PMC7862700, “An all-to-all approach to the identification of sequence-specific readers for epigenetic DNA modifications on cytosine”.
# Legend:
# Experiment in all cases: DAPPL (digital affinity profiling via proximity ligation, sequencing); 10 mM Tris-HCl pH 7.5, 50 mM NaCl, 1 mM DTT, 4% glycerol, room temperature, 30 min; GST-TFs on glutathione beads, 16-mer random dsDNA library, 0.1% formaldehyde crosslink after washing; high values mean tight binding
# FEV = target: T1, FEV (Homo sapiens, UniProt Q99581 1-238); conditions: protein: recombinant; tags: N-terminal GST; dsDNA, one strand shown
# T1 sequence: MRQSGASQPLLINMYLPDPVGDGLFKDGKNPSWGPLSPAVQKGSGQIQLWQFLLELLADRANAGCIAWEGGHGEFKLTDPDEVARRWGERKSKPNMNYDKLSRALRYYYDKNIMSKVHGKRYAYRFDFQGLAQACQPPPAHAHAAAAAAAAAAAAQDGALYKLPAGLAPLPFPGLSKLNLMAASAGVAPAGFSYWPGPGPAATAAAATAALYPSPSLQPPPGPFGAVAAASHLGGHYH
# In short: (§1)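 In yeast, human transcription factors were expressed with a GST fusion, then pulled down on glutathione beads and given DNA barcodes. Pooled with a tag-only sample, they were exposed to 200 nmole of a 16-mer random double-stranded DNA library (Tris/NaCl/DTT/glycerol buffer, room temperature, 30 min), washed, crosslinked with 0.1% formaldehyde, proximity-ligated using BsaI/T4 ligase for 1 h at 37 °C, PCR-amplified and read on an Illumina NextSeq500. Each hexamer's frequency of reads for a factor, divided by the matching frequency for the tag-only sample, gives the binding signal.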
# ETV5 = ETV5 (Homo sapiens, UniProt P41161 1-510); conditions: protein: recombinant; tags: N-terminal GST; dsDNA, one strand shown
# ETV5, sequence (P41161 whole entry): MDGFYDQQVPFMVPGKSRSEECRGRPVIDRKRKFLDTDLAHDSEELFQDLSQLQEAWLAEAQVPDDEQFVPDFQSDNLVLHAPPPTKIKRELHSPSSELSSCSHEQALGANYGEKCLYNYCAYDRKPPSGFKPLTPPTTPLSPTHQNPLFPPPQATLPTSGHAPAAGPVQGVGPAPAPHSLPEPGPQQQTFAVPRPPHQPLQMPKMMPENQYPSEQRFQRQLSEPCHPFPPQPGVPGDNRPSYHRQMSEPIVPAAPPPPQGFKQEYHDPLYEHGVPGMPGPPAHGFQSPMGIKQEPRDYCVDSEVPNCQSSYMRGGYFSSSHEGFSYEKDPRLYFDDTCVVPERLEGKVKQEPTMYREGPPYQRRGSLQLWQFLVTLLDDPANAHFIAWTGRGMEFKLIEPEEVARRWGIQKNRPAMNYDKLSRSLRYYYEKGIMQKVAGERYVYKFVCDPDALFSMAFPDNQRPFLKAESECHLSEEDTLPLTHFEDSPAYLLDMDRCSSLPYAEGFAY
# In short: as §1
# HSF1 = HSF1 (Homo sapiens, UniProt Q00613 1-529); conditions: protein: recombinant; tags: N-terminal GST; chain copies: 3; dsDNA, one strand shown
# HSF1, sequence (Q00613 whole entry): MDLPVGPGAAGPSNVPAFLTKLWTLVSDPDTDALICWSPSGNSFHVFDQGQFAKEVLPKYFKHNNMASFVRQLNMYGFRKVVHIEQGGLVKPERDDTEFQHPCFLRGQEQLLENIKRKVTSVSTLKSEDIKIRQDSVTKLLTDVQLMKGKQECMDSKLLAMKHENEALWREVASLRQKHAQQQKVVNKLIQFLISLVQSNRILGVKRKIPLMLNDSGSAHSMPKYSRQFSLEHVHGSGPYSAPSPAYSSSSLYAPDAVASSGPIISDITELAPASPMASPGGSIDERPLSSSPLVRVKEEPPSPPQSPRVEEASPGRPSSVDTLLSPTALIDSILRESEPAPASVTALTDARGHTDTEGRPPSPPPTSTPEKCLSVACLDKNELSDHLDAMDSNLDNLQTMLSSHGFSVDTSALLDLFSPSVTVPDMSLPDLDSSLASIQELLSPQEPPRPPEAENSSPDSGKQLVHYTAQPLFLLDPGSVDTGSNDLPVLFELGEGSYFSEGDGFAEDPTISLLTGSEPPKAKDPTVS
# In short: as §1
# SPIC = target: T2, SPIC (Homo sapiens, UniProt Q8N5J4 1-248); conditions: protein: recombinant; tags: N-terminal GST; dsDNA, one strand shown
# T2 sequence: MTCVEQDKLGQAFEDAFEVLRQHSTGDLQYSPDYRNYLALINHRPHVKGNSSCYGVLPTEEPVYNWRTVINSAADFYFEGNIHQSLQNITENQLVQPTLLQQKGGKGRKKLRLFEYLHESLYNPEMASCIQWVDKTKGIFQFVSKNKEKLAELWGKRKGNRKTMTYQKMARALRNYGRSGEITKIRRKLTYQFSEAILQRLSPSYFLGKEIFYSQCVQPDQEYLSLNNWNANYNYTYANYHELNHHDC
# In short: as §1
# ELF4 = ELF4 (Homo sapiens, UniProt Q99607 1-663); conditions: protein: recombinant; tags: N-terminal GST; dsDNA, one strand shown
# ELF4, sequence (Q99607 whole entry): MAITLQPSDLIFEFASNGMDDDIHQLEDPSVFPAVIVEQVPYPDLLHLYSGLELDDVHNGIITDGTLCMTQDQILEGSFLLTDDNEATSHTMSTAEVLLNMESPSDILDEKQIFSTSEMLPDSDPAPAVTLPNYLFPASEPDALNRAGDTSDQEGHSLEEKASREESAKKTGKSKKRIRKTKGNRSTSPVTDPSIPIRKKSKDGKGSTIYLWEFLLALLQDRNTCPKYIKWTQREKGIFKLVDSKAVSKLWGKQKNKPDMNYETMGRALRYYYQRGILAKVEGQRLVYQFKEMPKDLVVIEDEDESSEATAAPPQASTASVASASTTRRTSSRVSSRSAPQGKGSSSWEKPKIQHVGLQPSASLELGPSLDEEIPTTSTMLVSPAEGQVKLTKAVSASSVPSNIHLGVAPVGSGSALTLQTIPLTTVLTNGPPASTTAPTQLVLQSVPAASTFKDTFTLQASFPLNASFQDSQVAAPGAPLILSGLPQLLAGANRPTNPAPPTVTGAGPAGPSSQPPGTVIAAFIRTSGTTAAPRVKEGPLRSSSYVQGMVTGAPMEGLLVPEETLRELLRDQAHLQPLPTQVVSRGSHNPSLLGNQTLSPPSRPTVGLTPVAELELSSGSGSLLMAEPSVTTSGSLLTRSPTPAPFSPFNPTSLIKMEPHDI
# In short: as §1
# ELK4 = target: T3, ELK4 (Homo sapiens, UniProt P28324-2 1-405); conditions: protein: recombinant; tags: N-terminal GST; dsDNA, one strand shown
# T3 sequence: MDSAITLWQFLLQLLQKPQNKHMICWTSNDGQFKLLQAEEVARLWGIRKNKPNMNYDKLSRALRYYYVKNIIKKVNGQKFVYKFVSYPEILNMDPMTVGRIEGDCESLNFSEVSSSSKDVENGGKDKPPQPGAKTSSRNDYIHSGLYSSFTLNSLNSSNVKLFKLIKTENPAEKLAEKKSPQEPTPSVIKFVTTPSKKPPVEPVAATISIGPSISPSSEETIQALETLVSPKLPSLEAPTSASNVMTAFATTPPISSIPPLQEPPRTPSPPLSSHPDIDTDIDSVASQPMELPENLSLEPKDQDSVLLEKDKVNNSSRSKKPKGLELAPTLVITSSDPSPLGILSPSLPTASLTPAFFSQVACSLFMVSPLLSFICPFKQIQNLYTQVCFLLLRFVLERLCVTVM
# In short: as §1
# ETV2 = target: T4, ETV2 (Homo sapiens, UniProt O00321 1-342); conditions: protein: recombinant; tags: N-terminal GST; dsDNA, one strand shown
# T4 sequence: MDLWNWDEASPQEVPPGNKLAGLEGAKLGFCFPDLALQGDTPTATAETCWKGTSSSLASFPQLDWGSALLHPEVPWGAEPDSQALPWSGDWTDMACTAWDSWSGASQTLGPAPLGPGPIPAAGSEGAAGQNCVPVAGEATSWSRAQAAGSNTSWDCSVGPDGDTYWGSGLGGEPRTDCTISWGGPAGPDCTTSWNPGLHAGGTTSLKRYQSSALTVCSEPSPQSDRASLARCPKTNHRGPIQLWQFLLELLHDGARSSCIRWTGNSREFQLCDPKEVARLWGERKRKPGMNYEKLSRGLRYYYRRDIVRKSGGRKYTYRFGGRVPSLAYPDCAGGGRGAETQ
# In short: as §1
# ELF3 = target: T5, ELF3 (Homo sapiens, UniProt P78545 1-371); conditions: protein: recombinant; tags: N-terminal GST; dsDNA, one strand shown
# T5 sequence: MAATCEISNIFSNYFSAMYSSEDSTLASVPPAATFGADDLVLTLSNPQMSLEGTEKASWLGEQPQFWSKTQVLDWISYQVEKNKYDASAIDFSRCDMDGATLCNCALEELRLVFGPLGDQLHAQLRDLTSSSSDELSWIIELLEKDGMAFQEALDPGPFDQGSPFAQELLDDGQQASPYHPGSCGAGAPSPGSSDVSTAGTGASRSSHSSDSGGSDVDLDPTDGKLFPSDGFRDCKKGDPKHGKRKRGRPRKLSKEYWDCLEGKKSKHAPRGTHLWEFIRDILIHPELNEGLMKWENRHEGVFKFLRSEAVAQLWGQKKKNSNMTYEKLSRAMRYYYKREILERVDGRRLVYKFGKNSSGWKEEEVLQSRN
# In short: as §1
# CRX = CRX (Homo sapiens, UniProt O43186 1-299); conditions: protein: recombinant; tags: N-terminal GST; dsDNA, one strand shown
# CRX, sequence (O43186 whole entry): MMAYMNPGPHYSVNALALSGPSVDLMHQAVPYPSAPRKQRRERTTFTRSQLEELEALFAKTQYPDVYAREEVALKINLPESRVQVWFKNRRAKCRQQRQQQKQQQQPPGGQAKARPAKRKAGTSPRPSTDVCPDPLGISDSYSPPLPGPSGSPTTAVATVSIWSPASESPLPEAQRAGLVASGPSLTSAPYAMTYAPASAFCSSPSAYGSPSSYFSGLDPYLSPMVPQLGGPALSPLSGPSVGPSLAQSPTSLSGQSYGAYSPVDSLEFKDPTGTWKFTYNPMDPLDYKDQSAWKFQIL
# In short: as §1
# ETV1 = ETV1 (Homo sapiens, UniProt P50549 1-477); conditions: protein: recombinant; tags: N-terminal GST; dsDNA, one strand shown
# ETV1, sequence (P50549 whole entry): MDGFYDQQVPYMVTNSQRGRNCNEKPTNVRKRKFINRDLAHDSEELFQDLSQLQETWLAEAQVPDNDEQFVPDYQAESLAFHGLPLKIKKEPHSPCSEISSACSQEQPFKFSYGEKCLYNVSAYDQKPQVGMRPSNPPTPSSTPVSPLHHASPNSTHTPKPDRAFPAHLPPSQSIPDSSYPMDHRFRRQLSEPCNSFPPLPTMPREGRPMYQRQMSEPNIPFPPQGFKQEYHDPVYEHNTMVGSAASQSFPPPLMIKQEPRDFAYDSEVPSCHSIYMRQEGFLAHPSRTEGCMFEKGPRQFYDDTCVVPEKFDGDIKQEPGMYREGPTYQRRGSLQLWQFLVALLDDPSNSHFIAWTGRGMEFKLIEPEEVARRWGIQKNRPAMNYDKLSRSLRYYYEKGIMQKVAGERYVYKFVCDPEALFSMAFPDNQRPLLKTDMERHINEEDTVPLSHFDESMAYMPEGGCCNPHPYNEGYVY
# In short: as §1
# ERF = target: T6, ERF (Homo sapiens, UniProt P50548 1-548); conditions: protein: recombinant; tags: N-terminal GST; dsDNA, one strand shown
# T6 sequence: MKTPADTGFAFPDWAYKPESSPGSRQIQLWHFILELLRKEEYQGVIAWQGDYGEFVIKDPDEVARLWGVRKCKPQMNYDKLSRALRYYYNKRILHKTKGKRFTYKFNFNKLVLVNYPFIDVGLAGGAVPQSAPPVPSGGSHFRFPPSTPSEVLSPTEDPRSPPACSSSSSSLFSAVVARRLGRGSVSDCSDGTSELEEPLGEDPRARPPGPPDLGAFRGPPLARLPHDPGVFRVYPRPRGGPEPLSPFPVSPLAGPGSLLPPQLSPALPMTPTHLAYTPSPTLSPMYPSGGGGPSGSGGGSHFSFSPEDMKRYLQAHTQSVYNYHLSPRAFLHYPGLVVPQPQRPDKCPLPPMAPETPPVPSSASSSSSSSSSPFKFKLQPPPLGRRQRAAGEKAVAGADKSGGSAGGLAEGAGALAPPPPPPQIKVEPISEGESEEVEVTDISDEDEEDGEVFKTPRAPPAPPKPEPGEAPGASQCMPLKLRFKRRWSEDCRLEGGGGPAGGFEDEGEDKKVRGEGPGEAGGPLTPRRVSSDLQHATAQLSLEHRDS
# In short: as §1
# ETV3L = target: T7, ETV3L (Homo sapiens, UniProt Q6ZN32 1-361); conditions: protein: recombinant; tags: N-terminal GST; dsDNA, one strand shown
# T7 sequence: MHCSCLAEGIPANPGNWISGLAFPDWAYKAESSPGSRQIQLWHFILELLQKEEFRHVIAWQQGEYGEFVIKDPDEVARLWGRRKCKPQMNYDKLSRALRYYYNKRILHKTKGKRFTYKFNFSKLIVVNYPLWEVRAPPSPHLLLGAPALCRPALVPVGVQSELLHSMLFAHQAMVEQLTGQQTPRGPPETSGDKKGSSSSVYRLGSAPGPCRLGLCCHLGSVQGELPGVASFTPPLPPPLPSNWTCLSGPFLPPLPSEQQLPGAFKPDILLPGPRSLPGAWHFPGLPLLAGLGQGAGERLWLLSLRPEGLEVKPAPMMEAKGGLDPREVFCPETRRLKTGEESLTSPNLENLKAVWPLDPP
# In short: as §1
# ETS2 = target: T8, ETS2 (Homo sapiens, UniProt P15036 1-469); conditions: protein: recombinant; tags: N-terminal GST; dsDNA, one strand shown
# T8 sequence: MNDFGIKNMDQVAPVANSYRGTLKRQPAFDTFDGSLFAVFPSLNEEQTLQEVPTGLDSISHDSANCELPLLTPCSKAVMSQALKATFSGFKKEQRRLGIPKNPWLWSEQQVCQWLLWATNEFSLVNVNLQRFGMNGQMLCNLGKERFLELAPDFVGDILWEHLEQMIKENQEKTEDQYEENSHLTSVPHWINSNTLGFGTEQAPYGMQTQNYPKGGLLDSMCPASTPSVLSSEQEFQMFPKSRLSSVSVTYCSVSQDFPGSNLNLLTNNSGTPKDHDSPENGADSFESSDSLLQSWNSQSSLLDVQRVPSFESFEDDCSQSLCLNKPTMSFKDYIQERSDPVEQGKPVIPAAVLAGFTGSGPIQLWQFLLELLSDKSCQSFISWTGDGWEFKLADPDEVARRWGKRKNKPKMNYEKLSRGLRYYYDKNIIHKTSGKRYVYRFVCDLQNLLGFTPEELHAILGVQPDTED
# In short: as §1
# SPDEF = target: T9, SPDEF (Homo sapiens, UniProt O95238 1-335); conditions: protein: recombinant; tags: N-terminal GST; dsDNA, one strand shown
# T9 sequence: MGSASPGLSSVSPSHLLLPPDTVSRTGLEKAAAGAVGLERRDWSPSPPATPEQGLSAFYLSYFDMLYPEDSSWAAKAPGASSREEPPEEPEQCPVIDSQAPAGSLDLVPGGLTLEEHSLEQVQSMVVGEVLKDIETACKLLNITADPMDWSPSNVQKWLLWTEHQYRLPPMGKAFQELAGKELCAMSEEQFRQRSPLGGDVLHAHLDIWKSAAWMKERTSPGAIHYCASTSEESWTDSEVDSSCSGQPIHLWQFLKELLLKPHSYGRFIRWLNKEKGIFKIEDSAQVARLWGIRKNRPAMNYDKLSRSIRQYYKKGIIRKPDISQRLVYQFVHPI
# In short: as §1
# ETV7 = target: T10, ETV7 (Homo sapiens, UniProt Q9Y603 1-341); conditions: protein: recombinant; tags: N-terminal GST; dsDNA, one strand shown
# T10 sequence: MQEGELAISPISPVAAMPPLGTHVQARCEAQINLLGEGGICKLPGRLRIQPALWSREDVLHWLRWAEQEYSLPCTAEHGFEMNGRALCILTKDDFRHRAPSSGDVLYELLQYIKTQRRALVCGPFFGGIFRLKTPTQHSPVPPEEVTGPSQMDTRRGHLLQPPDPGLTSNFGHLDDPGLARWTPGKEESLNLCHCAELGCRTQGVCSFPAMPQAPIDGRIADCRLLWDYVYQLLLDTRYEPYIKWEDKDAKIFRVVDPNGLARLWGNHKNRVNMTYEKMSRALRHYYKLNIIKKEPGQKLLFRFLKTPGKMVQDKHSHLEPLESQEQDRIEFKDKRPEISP
# In short: as §1
# ELF5 = target: T11, ELF5 (Homo sapiens, UniProt Q9UKW6-2 1-255); conditions: protein: recombinant; tags: N-terminal GST; dsDNA, one strand shown
# T11 sequence: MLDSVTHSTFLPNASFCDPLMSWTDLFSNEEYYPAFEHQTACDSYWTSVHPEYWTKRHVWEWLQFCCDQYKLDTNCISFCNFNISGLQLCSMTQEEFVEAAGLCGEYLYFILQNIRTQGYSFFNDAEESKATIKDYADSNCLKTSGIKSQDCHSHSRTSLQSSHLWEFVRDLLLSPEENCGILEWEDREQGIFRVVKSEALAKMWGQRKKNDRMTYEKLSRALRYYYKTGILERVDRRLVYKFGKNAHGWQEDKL
# In short: as §1
# ETV3 = target: T12, ETV3 (Homo sapiens, UniProt P41162-2 1-143); conditions: protein: recombinant; tags: N-terminal GST; dsDNA, one strand shown
# T12 sequence: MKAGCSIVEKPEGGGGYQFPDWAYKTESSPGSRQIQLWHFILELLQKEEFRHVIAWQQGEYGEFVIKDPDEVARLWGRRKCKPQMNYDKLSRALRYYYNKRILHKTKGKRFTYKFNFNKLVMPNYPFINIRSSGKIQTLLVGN
# In short: as §1
# ETV6 = ETV6 (Homo sapiens, UniProt P41212 1-452); conditions: protein: recombinant; tags: N-terminal GST; dsDNA, one strand shown
# ETV6, sequence (P41212 whole entry): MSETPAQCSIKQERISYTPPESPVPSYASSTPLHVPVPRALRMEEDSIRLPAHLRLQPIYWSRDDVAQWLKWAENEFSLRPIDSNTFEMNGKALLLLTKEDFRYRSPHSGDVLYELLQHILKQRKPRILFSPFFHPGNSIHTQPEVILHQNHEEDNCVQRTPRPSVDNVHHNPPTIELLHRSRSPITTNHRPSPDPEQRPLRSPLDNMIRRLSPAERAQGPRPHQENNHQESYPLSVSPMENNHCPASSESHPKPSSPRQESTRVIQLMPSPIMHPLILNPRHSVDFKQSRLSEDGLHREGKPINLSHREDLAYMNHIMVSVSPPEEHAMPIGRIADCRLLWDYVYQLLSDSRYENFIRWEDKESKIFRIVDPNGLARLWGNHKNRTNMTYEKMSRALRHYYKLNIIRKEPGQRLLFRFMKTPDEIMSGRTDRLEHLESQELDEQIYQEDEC
# In short: as §1
sequence,measurement,setting,value
ATAGCT,binding signal,FEV,"1.16 fold enrichment (6-mer frequency, TF over GST control)"
same,binding signal,ETV5,"1.2 fold enrichment (6-mer frequency, TF over GST control)"
same,binding signal,HSF1,"1.06 fold enrichment (6-mer frequency, TF over GST control)"
same,binding signal,SPIC,"1.15 fold enrichment (6-mer frequency, TF over GST control)"
same,binding signal,ELF4,"1.07 fold enrichment (6-mer frequency, TF over GST control)"
same,binding signal,ELK4,"1.25 fold enrichment (6-mer frequency, TF over GST control)"
same,binding signal,ETV2,"1.27 fold enrichment (6-mer frequency, TF over GST control)"
same,binding signal,ELF3,"1.26 fold enrichment (6-mer frequency, TF over GST control)"
same,binding signal,CRX,"1.26 fold enrichment (6-mer frequency, TF over GST control)"
same,binding signal,ETV1,"1.11 fold enrichment (6-mer frequency, TF over GST control)"
same,binding signal,ERF,"1.2 fold enrichment (6-mer frequency, TF over GST control)"
same,binding signal,ETV3L,"1.13 fold enrichment (6-mer frequency, TF over GST control)"
same,binding signal,ETS2,"1.1 fold enrichment (6-mer frequency, TF over GST control)"
same,binding signal,SPDEF,"1.07 fold enrichment (6-mer frequency, TF over GST control)"
same,binding signal,ETV7,"1.31 fold enrichment (6-mer frequency, TF over GST control)"
same,binding signal,ELF5,"1.07 fold enrichment (6-mer frequency, TF over GST control)"
same,binding signal,ETV3,"1.12 fold enrichment (6-mer frequency, TF over GST control)"
same,binding signal,ETV6,"1.13 fold enrichment (6-mer frequency, TF over GST control)"
